A short description of the assay: Peg3 promoter luciferase inhibitors, potency, dose response, cell-based, HeLa, CREF/GAPDH counter-screen panel (AID 624167). Particulars: CREF/GAPDH counter-screens; run 1, dose range 1, at 100 µM (top of the series). A general note: The purpose of a counterscreen is to sort out artefacts and off-target activity.
Consider `O=C1C=CC(=O)N1c1ccc(-c2nc3ccccc3o2)cc1`, for which the inhibition (commonly the relative decrease from the control value, in per cent) came out at 100%. The same measure for `N=c1n(CC(=O)c2ccc([N+](=O)[O-])cc2)c2ccccc2n1Cc1ccc(Cl)cc1`: 86%.

`CN=c1sc2c(n1C)C(=O)c1ccccc1C2=O`: the inhibition stood at 89.9%.

Consider `C=CCn1c(C)cc(C(=O)COc2ccc(C)nc2[N+](=O)[O-])c1C`, for which the inhibition turned out to be 51.5%. The same measure for `CCOc1cccc(/C=N/NC(=S)Nc2cc(S(=O)(=O)N3CCOCC3)ccc2N2CCOCC2)c1O`: -13.9%; for `CCCCCCCn1c(=N)n(CC(=O)c2ccco2)c2ccccc21`: 92.5%. The same measure for `Oc1[nH]c2ccc(Br)cc2c1N=NC(=S)N1CCOCC1`: 75.3%. The same measure for `O=c1c2ccccc2sc2nc(CCl)nn12`: 100%; for `CC(=O)c1ccc(-c2cnc3c(NC=O)cc(-c4ccccc4Oc4ccccc4)cn23)cc1`: 39.3%; for `CCCC(=O)NC(c1ccccc1)c1ccc2cccnc2c1O` (stereo unspecified): 26.9%. In the case of `CC(=O)NC(c1ccc(Cl)cc1Cl)c1ccc2cccnc2c1O` (stereo unspecified), the inhibition came to 55.7%.

Take `Cc1ccc(NC(=S)NC(=O)c2ccc(F)cc2)cc1S(=O)(=O)Nc1ccccc1Cl`: the inhibition was 70.9%.

In the case of `C=CCc1cccc(/C=N/NC(=O)C(C)Nc2cccc(C)c2)c1O` (stereo unspecified), the inhibition was 29%. The same measure for `CC(=O)c1cccc(-c2ccnc3c2CC(C(=O)Nc2cccc(NS(C)(=O)=O)c2)O3)c1` (stereo unspecified): 51.4%. The same measure for `O=C(N/N=C/c1c(O)ccc2ccccc12)c1ccc(CO)nc1`: -8.84%.

In the case of `COc1ccc(-n2cc(-c3ccccc3)c3c(N4CCOCC4)ncnc32)cc1`, the inhibition turned out to be 87.7%.
